Screening data (PubChem BioAssay)
Only a selection was taken, and hits are over-represented in it overall.
PKM2 inhibitor: inhibitors of human pyruvate kinase M2 | Potency, µM (series often up to 57.5 µM), inactives show at the highest dose activity change, negative = inhibition, most hits filed as inhibitors | 260,000 tested, 0.058% active | purified PKM2, ATP generation, Kinase-Glo luminescence | P14618; active = well fitted inhibition curve with a large enough effect; also: nearly all actives have a fitted effect of over 60% in size
Target sequence (P14618 whole entry, looked up): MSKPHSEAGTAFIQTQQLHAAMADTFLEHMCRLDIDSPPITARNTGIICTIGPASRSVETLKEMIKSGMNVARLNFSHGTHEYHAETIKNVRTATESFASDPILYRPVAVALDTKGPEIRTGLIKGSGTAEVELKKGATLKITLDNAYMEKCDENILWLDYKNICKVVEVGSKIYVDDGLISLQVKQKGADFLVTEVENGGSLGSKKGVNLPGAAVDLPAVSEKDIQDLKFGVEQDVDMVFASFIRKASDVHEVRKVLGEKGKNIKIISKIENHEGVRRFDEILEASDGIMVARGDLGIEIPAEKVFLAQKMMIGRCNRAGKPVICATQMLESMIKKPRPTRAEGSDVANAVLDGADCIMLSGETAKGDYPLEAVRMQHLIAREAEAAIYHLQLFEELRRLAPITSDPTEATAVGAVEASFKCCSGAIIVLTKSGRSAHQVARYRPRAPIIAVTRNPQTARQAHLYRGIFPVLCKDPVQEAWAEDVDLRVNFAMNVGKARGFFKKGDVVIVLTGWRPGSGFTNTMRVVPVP
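Enzyme run at intermediate activity with final 0.1 mM ADP, 0.5 mM PEP (50 mM imidazole pH7.2, 50 mM KCl, 7 mM MgCl2), incubated 1 h at r.t. ATP formed read by Kinase-Glo luminescence, normalized to no-enzyme (full inhibition) and uninhibited wells.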
An asterisk follows results filed as active. Potency is read from the fitted curve at half-maximal effect.

Results for O=C(Cc1ccccc1)Nc1cccc(N2C(=O)C=CC2=O)c1 ?
PKM2 inhibitor: 60.0%

What do the screens show for `O=C(Nc1ccc(N2CCOCC2)c(Cl)c1)c1ccc(-n2cnnc2)cc1Cl`?
PKM2 inhibitor: 42.5%

Results for CNC(=S)N1CCN(S(=O)(=O)c2ccc3ccccc3c2)CC1 ?
PKM2 inhibitor: 87.5%

How did N#C/C(=C\Nc1ccc(Cl)cc1)S(=O)(=O)c1ccccn1 do in these assays?
PKM2 inhibitor: 52.6%

How did c1ccc(-c2noc(-c3ccc4c(c3)OCO4)n2)nc1 do in these assays?
PKM2 inhibitor: 8.91µM*

Results for CC(=O)c1ccn(S(=O)(=O)c2ccccc2)c1 ?
PKM2 inhibitor: 40.9%

What do the screens show for `O=C(NCCN1C(=O)S/C(=C\c2cccnc2)C1=O)C1=NN(c2ccccc2)C(=O)CC1`?
PKM2 inhibitor: 30.1%

How did Cc1nc(-c2ccc(S(=O)(=O)NCc3ccccn3)s2)cs1 do in these assays?
PKM2 inhibitor: 45.1%

Results for COc1cccc(NC(=O)CSc2nnc3cc(C)nc(N)n23)c1 ?
PKM2 inhibitor: 134.8%

How did O=C(CSc1ccc(-c2cccs2)nn1)Nc1ccccc1 do in these assays?
PKM2 inhibitor: 44.1%

Results for CN1C(=O)c2cccc3c(S(=O)(=O)N(C)C)ccc1c23 ?
PKM2 inhibitor: 38.0%

What do the screens show for `CN(C)c1ccc(N/C=C/C(=O)c2ccco2)cc1`?
PKM2 inhibitor: 14.1µM*

How did CCCC(=O)Nc1ccc(Cl)c(NC(=O)c2cccc(OC)c2)c1 do in these assays?
PKM2 inhibitor: 1.3%

What do the screens show for `CCc1nc(SCC(=O)Nc2ccc(OC)cc2[N+](=O)[O-])n[nH]1`?
PKM2 inhibitor: 90.0%

How did Cc1ccc(/C(N)=N/OC(=O)Cc2cccc3ccccc23)cc1 do in these assays?
PKM2 inhibitor: 60.5%

What do the screens show for `O=C(c1ccc2c3n(nc2c1)-c1ccccc1CO3)N1CCOCC1`?
PKM2 inhibitor: 14.1µM*

How did O=c1[nH]c2ccccc2nc1Cc1ccc([N+](=O)[O-])cc1 do in these assays?
PKM2 inhibitor: 37.7%

How did O=C(Nc1ccccn1)c1cc2ccccc2o1 do in these assays?
PKM2 inhibitor: 12.6µM*

Results for CC1(C)SC(=S)N(c2ccccc2)C1/[N+]([O-])=C/c1cccc([N+](=O)[O-])c1 (configuration not stated) ?
PKM2 inhibitor: 33.2%

Results for O=C(CCC(=O)N1CCOc2ccc(Cl)cc21)NCCN1CCOCC1 ?
PKM2 inhibitor: 31.5%

How did CC(NC(=O)COC(=O)c1ccc(N(C)C)cc1)c1ccccc1 (configuration not stated) do in these assays?
PKM2 inhibitor: 45.8%

What do the screens show for `CCN1/C(=C/c2ccc3ccccc3[n+]2CC)C=Cc2ccccc21`?
PKM2 inhibitor: 14.1µM*

What do the screens show for `N#C/C(=C/Nc1ccccc1C(=O)O)C(N)=O`?
PKM2 inhibitor: -7.9%

What do the screens show for `N#Cc1ccc(NC(=S)NCCN2CCOCC2)cc1`?
PKM2 inhibitor: 128.8%

How did CCOc1ccccc1NC(=S)N1CCN(c2ccccc2F)CC1 do in these assays?
PKM2 inhibitor: -23.2%

Results for Cc1[nH]n(-c2ccccc2)c(=S)c1C=Nc1ccc([N+](=O)[O-])cc1 ?
PKM2 inhibitor: 11.2µM*

How did c1cc2c(cc1C1=NNC(=NC3CC3)SC1)OCCO2 do in these assays?
PKM2 inhibitor: 14.1µM*

How did COc1ccc(C(=O)NNC(=O)c2ccccn2)cc1 do in these assays?
PKM2 inhibitor: 3.55µM*

How did Cc1ccc2nc(-c3ccccc3)cn2c1 do in these assays?
PKM2 inhibitor: 14.1µM*

What do the screens show for `COc1ccc2nc(C)cc(Nc3ccc(C)cc3)c2c1`?
PKM2 inhibitor: -1.4%

Results for Cc1ccccc1NS(=O)(=O)c1ccc2oc(=O)ccc2c1 ?
PKM2 inhibitor: 56.2%

How did CCOC(=O)c1sc(S(C)=O)c2c1CCc1conc1-2 (configuration not stated) do in these assays?
PKM2 inhibitor: 65.8%

Results for C[C@H](NC(N)=O)C(=O)N1CCN(S(=O)(=O)c2ccc3ccccc3c2)CC1 ?
PKM2 inhibitor: 38.3%

Results for CNC(=O)C1CCN(S(=O)(=O)c2c(C)noc2/C=C/c2cccc(OC)c2)CC1 ?
PKM2 inhibitor: 33.0%

What do the screens show for `CCn1c(=O)c2cc(C(=O)N3CCN(C(=O)c4ccco4)CC3)sc2c2ccccc21`?
PKM2 inhibitor: 42.0%

What do the screens show for `C/C=C/C=C\C(=O)Nc1cccc(C2=NOC3(C2)C[C@@H](C(N)=O)N(C(=O)c2cc([N+](=O)[O-])cc([N+](=O)[O-])c2C)C3)c1` (some centres not stated)?
PKM2 inhibitor: 36.7%

Results for O=[N+]([O-])c1ccc(NCCCNS(=O)(=O)c2ccccc2)c(Cl)c1 ?
PKM2 inhibitor: 86.2%

What do the screens show for `N#CCCSc1ccccc1NC(=O)c1ccc(S(=O)(=O)N2CCCC2)cc1`?
PKM2 inhibitor: 73.1%

What do the screens show for `c1ccc(C2=NNC(=NC3CC3)SC2)cc1`?
PKM2 inhibitor: 14.1µM*

How did O=C(C1CC1)N1CCN(S(=O)(=O)c2ccc3c(c2)OCCO3)CC1 do in these assays?
PKM2 inhibitor: 33.1%

What do the screens show for `CC(=O)N(c1nnc(-c2cccc(C)c2)s1)C1CCCC1`?
PKM2 inhibitor: 46.2%

How did Cc1cc2sc(C(=O)O)c(C)c2s1 do in these assays?
PKM2 inhibitor: 35.4%

How did CC(=O)C1=C(C)NC(SCc2cccc([N+](=O)[O-])c2)=C(C#N)C1c1ccco1 (configuration not stated) do in these assays?
PKM2 inhibitor: 86.2%

What do the screens show for `C(=C\c1nc2ccccc2[nH]1)/c1ccccc1`?
PKM2 inhibitor: 14.1µM*

How did Cc1cc(C)c(C#N)c(SCC(=O)Nc2nonc2N)n1 do in these assays?
PKM2 inhibitor: 66.9%

Results for COc1cccc(-c2nnc(SCC(=O)Nc3cc(C)on3)o2)c1 ?
PKM2 inhibitor: 42.2%

Results for Fc1ccccc1-c1nc2ccccc2[nH]1 ?
PKM2 inhibitor: 31.6µM*

Results for O=C1OCCC1Sc1nnc(-c2ccc(Br)cc2)o1 (configuration not stated) ?
PKM2 inhibitor: 34.9%

Results for COc1ccc(CNC(=O)c2c(C)nc3ccccn23)cc1 ?
PKM2 inhibitor: 43.1%

What do the screens show for `O=C(CNS(=O)(=O)c1cccs1)N1CCc2ccccc2C1`?
PKM2 inhibitor: 42.1%

How did CCN1C(=O)N/C(=C/c2ccc(C)o2)C1=O do in these assays?
PKM2 inhibitor: 39.9%

How did COc1ccc(/C=C/C(=O)c2ccccn2)cc1 do in these assays?
PKM2 inhibitor: 15.8µM*

How did Cn1c(CSc2nnc(SCc3ccccc3)s2)nc2ccccc21 do in these assays?
PKM2 inhibitor: 99.9%

What do the screens show for `Cc1ccc(C=C2C(=O)c3ccccc3C2=O)o1`?
PKM2 inhibitor: 14.1µM*

What do the screens show for `Cc1cccc(NC(=O)c2onc3c2CCCC3)n1`?
PKM2 inhibitor: 12.6µM*

Results for CCOc1ccc(CNc2cccc(SC)c2)cc1 ?
PKM2 inhibitor: 77.3%

Results for COc1ccc(-c2nc(NC(=O)c3[nH]c(C)c(C(C)=O)c3C)sc2C)cc1 ?
PKM2 inhibitor: 79.4%

Results for c1c2c(cc3sc(N4CCOCC4)nc13)OCCO2 ?
PKM2 inhibitor: 14.1µM*

What do the screens show for `O=C(c1ccc(Cl)c(S(=O)(=O)N2CCCCCC2)c1)N1CCOCC1`?
PKM2 inhibitor: 39.2%

How did Cc1ccc(NC(=S)NCC23C=CC(O2)C2C(=O)N(c4ccc(C)cc4)C(=O)C23)cc1 (configuration not stated) do in these assays?
PKM2 inhibitor: 49.4%

How did Cc1ccc(-c2ccc(/C=C3\C(=O)ON=C3c3ccccc3)o2)c([N+](=O)[O-])c1 do in these assays?
PKM2 inhibitor: 77.3%

Results for O=C1c2ccccc2C(=O)N1Cc1ccc2c(c1)OCO2 ?
PKM2 inhibitor: 43.6%

What do the screens show for `CCNc1sc(C(=O)c2cccs2)c(N)c1-c1nc2ccccc2s1`?
PKM2 inhibitor: 44.4%

Results for COc1ccc(-c2nc3ccccc3[nH]2)cc1 ?
PKM2 inhibitor: 12.6µM*

How did Cc1cc(C)nc(NC(=O)CSc2nn(-c3ccccc3)c(=S)s2)n1 do in these assays?
PKM2 inhibitor: 48.0%
